An excerpt weighted towards active compounds, which were near 2.2% of everything screened.
Giardia kill: kills Giardia lamblia. hit rate 0.15% among 340,000. Giardia lamblia trophozoite viability. activity change, % at 7.66 µM, hits read low; in the data active = activity change below about -80%;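 also: parasites exposed to compound for two days anaerobically before the ATP read; % is scaled to controls: 0 for no effect and ±100 for the full control effect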
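Luminescence from cellular ATP indicates surviving trophozoites (100 cells/well) following 48 hrs anaerobic compound treatment at 37 deg C; signal develops 15-30 min at room temperature.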
IL2 activator: activators of IL-2. IL-2 activation reporter assay, cell-based qHTS; stimulated with anti-CD3/CD4/CD28 beads; in transgenic mouse T cells. AID 652025. hit rate 0.065% among 360,000. activation, % (series mostly up to about 46 µM); in the data active = activation above about 50%; also: 0% is about no effect
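Unstimulated transgenic mouse T cells preincubated 60 min with compound, then stimulated with anti-CD3/anti-CD4-coated beads plus anti-CD28 for 18 h at 37 degrees C. IL-2 response read as EGFP and DsRed fluorescence by plate cytometry.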
rTrxR1 inhibitor: blocks rat thioredoxin reductase 1 | O89049 | Potency, µM (top dose mostly 114 µM), without a hit: at the highest dose activity change, negative = inhibition, most hits filed as inhibitors | hit rate 1% among 390,000 | recombinant rTrxR1, NADPH fluorescence consumption, selenite substrate; also: potency is read from the fitted curve at half-maximal effect; % is scaled to controls: 0 for no effect and ±100 for the full control effect; nearly all actives have a fitted effect of over 65% in size
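Rat TrxR1 (90 nM in the dispensed reagent) was pre-reduced with 400 uM NADPH for 5 min at room temperature, then incubated with compound for 15 min. After 400 uM selenite was added, NADPH fluorescence (Ex 340/Em 450 nm) was followed for 8 min.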
IDH1 R132H inh: blocks human mutant IDH1 R132H enzyme | hit rate 0.093% among 390,000 | AID 602179 | O75874 | IDH1-R132H enzyme, NADPH consumption, diaphorase/resazurin fluorescence | Potency, µM (top dose mostly 76.6 µM), without a hit: at the top dose activity change, negative = inhibition, hits mostly inhibitors; also: potency is read from the fitted curve at half-maximal effect; % is scaled to controls: 0 for no effect and ±100 for the full control effect; nearly all actives have a fitted effect of over 65% in size
Target sequence (O75874 whole entry R132H, stated change not applied): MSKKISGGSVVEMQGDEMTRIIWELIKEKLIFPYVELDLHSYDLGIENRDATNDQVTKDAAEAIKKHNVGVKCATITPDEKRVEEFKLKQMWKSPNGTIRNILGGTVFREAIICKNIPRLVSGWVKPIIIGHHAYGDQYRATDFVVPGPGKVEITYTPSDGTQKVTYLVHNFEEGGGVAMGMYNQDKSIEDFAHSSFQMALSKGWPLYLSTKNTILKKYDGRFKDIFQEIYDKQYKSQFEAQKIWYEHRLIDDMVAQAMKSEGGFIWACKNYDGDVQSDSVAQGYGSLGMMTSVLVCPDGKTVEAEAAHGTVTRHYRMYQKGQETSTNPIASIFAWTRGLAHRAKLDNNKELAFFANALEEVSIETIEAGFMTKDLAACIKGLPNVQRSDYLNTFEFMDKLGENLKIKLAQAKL
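IDH1-R132H (0.5 ug/mL dispensed) in pH 7.5 Tris buffer was preincubated 30 min with compound, then given a substrate mix of 0.016 mM NADPH and 2 mM alpha-KG for 80 min at room temperature; remaining NADPH was read by diaphorase/resazurin fluorescence.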
TrxR1 substrate: substrates of rat thioredoxin reductase 1; O89049; purified TrxR1 substrate turnover, NADPH consumption readout; Potency, µM (titrated, usually from 114 µM), for the others: at the highest dose activity change, negative = substrate turnover; hit rate 0.01% among 390,000; AID 588456; also: potency is read from the fitted curve at half-maximal effect; % is scaled to controls: 0 for no effect and ±100 for the full control effect; nearly all actives have a fitted effect of over 50% in size
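Rat TrxR1, dispensed at 90 nM, was prereduced with 400 uM NADPH (final) for 5 min at ~22 deg C, then incubated with compound 15 min before 400 uM selenite. A first-read NADPH fluorescence drop versus no-compound background flagged substrates.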
BRCA1 expr act: increases BRCA1 expression; MCF7-BRCA1-FFLuc reporter, luminescence, 48 h; response scale: scaled: vehicle 0%, 10 µM genistein 100%; Potency, µM (series often up to 46.1 µM), for the others: at the top dose activation, actives largely listed as activators; hit rate 1.1% among 380,000; AID 624202; also: potency is read from the fitted curve at half-maximal effect; nearly all actives have a fitted effect of over 80% in size
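Using MCF7 cells harboring a BRCA1 firefly luciferase reporter, plated 2 h before compound pinning, the screen measured luminescence after 48 h incubation. Responses were normalized to DMSO and 10 microM genistein, then fitted for concentration-effect.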
Active calls of the source: *; ? = inconclusive; . = no result given; [ ] = dose if it differs, or a comment. Unless noted, calls follow the shape of the dose curve; as a rule, active = well fitted curve in the direction sought with a large enough effect; inconclusive = small, poorly fitted or top-dose-only effect, or another doubt; inactive = no such curve, though single readings can be large; an effect the other way counts as inactive or inconclusive.

SMILES	Giardia kill	IL2 activator	rTrxR1 inhibitor	IDH1 R132H inh	TrxR1 substrate	BRCA1 expr act
Cc1ccc(-n2c(C)cc(C(=O)COc3cccnc3[N+](=O)[O-])c2C)cc1	?	-3	7%[57.1 µM]	16%	2%[57.1 µM]	-55%
O=C(NC(=S)Nc1ccc2ncccc2c1)c1ccccc1	0	0	?	9%	-4%	?
C(=N\NCc1ccccc1)/c1ccc2ncccc2c1	12	2	13%	5%	-2%	33%
Cc1cc(C)nc(N/N=C/C(Cl)=C/c2ccccc2)n1	-5	-3	3%	5%	-3%	10µM*
Nc1nnc(-c2cccc([N+](=O)[O-])c2)s1	-5	1	11%[57.1 µM]	2%	5%[57.1 µM]	5%
CCOc1ccc(C(=O)NCCc2sc(-c3ccc(OC)c(OC)c3)nc2C)cc1	.	.	6%[57.1 µM]	13%	15%[57.1 µM]	47%
O=C(NCCCCc1ccccc1)c1nn(-c2ccccc2)nc1CO	.	.	32%	5%	6%	.
O=C(N/N=C/C=C/c1ccco1)c1ccncc1	8	5	40µM*	-3%	-14%	-22%
CC(C)C[C@@H](CSc1ccc(Br)cc1)N1CCN(C)CCC1=O	-11	-1	-6%	-6%	-4%	10µM*
COc1ccc(C(=O)Nc2nnc(C(C)C)s2)cc1OC	.	.	79µM*	-8%	4%	.
Cc1cc(C(=O)N2CCN(c3cccc(C)c3C)CC2)c2c(C)nn(-c3ccccc3)c2n1	.	.	5%	7%	9%	.
Cc1oc(-c2ccc(Cl)cc2)nc1CS(=O)CC(=O)NCCc1ccccc1 (configuration not stated)	.	.	-23%[57.1 µM]	6%	-8%[57.1 µM]	.
CC/C=C1/N=C2C(=O)N(C)C(=O)N=C2N(C)N1	-88*	.	-20%	.	-20%	0%
Cc1ccc(C(=O)NC2(C(F)(F)F)N=C(c3ccccc3)N(Cc3ccccc3)C2=O)cc1 (configuration not stated)	.	.	19%	11%	-3%	-15%
O=C(N/N=C\c1ccccc1F)c1ccc(-c2ccccc2)cc1	-12	-1	8%	10%	-2%	10µM*
Cn1c(=O)c(C(=O)CCl)c(N)n(CC2CC2)c1=O	-6	0	14µM*	6%	-6%[57.1 µM]	-12%
O=C(COc1ccc(Br)cc1)N1CCc2ccccc21	-8	-1	9%[57.1 µM]	5%	3%[57.1 µM]	7.1µM*
CNS(=O)(=O)c1cn(CC(=O)Nc2ccc(OC)c(Cl)c2)cc1S(=O)(=O)NC	.	.	22%	-17%	3%	.
O=C(CN1CCOCC1)Nc1ccc(-c2nc3ccccc3[nH]2)cc1	-6	-1	0%	6%	5%	11µM*
O=S1(=O)CCO[C@H]2CCCC[C@@H]2N1Cc1ccccc1Br	.	.	-5%	.	-5%	.
Cc1ccc(C(=O)Nc2ccc(N3CCOCC3)cc2)cc1	-11	-2	12%	0%	5%	8.9µM*
Cc1ccc(NC(=O)c2ccc(OC(=O)c3ccco3)cc2)cc1	-26	-1	30%	1%	13%	?
CN1C(=O)C(O)(CC(=O)/C=C/c2ccco2)c2cc(Br)ccc21 (configuration not stated)	-23	0	16µM*	-7%	-11%	-58%
Cc1ccc2nc(NC(=O)CN3CCOCC3)sc2c1	-14	0	17%	-1%	6%	3.5µM*
COC(=O)CCC(=O)OC1(C)C(=O)C2=COC(c3ccc(OC)cc3)=CC2=C(Br)C1=O (configuration not stated)	-3	13	14µM*	9%	-7%	-16%
CCOC(=O)C1CCN(C(=O)c2nn(-c3ccc(C)cc3)c(=O)n(C)c2=O)CC1	.	.	23%[57.1 µM]	-7%	2%[57.1 µM]	.
C/C=C\C=C/C(=O)Nc1cccc(C2=NOC3(C2)C[C@@H](C(N)=O)N(C(=O)COc2ccc(Cl)cc2)C3)c1 (some centres not stated)	-22	0	5.6µM*	10%	-3%	-5%

Screening results from PubChem BioAssay.
